DAX1 inh-1 – inhibits human nuclear receptor DAX1 | AID 504766 | HEK293 Gal4-DAX1 luciferase reporter, luminescence | P51843 | 0.99% of 340,000 active | inhibition, % at 6.75 µM;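 active = inhibition above the mean over all tested compounds plus 3 SD, cut at about 4.2% in these data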;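 note: 0% = DAX1-transfected cells with DMSO and 100% = empty-vector control cells with DMSO; inhibition shows as a rise in luminescence from relieved DAX1 repression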
Target sequence (P51843 207-470 limits assumed): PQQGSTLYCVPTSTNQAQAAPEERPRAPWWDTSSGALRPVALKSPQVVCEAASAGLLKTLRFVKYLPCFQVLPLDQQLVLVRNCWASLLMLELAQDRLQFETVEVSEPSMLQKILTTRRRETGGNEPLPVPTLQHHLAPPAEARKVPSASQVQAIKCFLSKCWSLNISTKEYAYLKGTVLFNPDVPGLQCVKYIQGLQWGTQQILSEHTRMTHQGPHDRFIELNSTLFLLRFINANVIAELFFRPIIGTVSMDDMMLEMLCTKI
ssDAF-12 act – activators of S. stercoralis DAF-12 nuclear receptor; HEK293 ssDAF-12/GRIP1 lit1-tk-luc reporter, luminescence; % of 3 µM dafachronic acid response; activation, % at 6.8 µM; 1% of 370,000 active; AID 652126;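 active = activation above the mean over all tested compounds plus 3 SD, cut at about 0.9% in these data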;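 note: 0% = DMSO-only wells and 100% = 3 µM delta7-dafachronic acid wells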
DAX1 inh-2 – inhibitors of DAX1 repression of SF-1 activated StAR promoter; HEK293T StAR-luciferase reporter, SF-1/DAX-1 repression relief; inhibition, % at 6.8 µM; AID 652010; 1.1% of 370,000 active;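 active = inhibition above the mean over all tested compounds plus 3 SD, cut at about 3.6% in these data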;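 note: 0% = DAX-1 cells with DMSO and 100% = cells lacking DAX-1 with DMSO; higher inhibition means more luminescence from relief of DAX-1 repression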
hgDAF12 agonist – agonists of H. glycines DAF-12 nuclear receptor | HEK293 GAL4-hgDAF12 UAS-luciferase reporter, agonist luminescence; normalized to butyrate control | activation, % at 6.8 µM | 1.8% of 370,000 active | AID 687014;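 active = activation above a cutoff set at the mean of all screened compounds plus 3 SD, cut at about 10% in these data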;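 note: 0% = DMSO wells and 100% = sodium butyrate wells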
SMARCA2 activ – increases SMARCA2 function in MMTV reporter cells. MG213 cells, MMTV-luciferase reporter, dexamethasone, overnight. activation, % at 9.1 µM. 1% of 370,000 active. AID 652017; in the data active = activation above about 7.8%;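 note: 0% = vehicle wells and 100% = reference activator wells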
hcDAF12 agonist – activates DAF-12 receptor from parasite H. contortus | HEK293 hcDAF-12 lit1-tk-luc reporter, luminescence; 0% DMSO, 100% Δ7-dafachronic acid | activation, % at 6.8 µM | 1.4% of 370,000 active | AID 652067;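 active = activation above the mean of all tested compounds plus 3 SD, cut at about 5.5% in these data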;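 note: 100% = response to 3 µM Δ7-dafachronic acid high control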
Numbers without * were called inactive; nt = no result given. Most compounds without a hit are left out; they make up all but 4.8% or so of the library.

SMILES | DAX1 inh-1 | ssDAF-12 act | DAX1 inh-2 | hgDAF12 agonist | SMARCA2 activ | hcDAF12 agonist
C[C@H](O)[C@@H]1CN2CCc3ccc(-c4ccc5c(c4)OCO5)cc3[C@@H]2C[C@@H]1N(C)C(=O)c1ccco1 | nt | -1.0 | 0.2 | -0.4 | -4.6 | -0.6
CC(=O)Oc1ccc([C@@H]2COc3c(ccc4c3C=CC(C)(C)O4)C2)c(OC(C)=O)c1 | 4.4* | -1.4 | 0.7 | 4.8 | -0.2 | 1.9
Cc1ccc2[nH]c(C(=O)O)c(NC(=O)[C@@H]3C[C@@H]3c3ccccc3)c2c1 | 0.7 | 2.5* | -0.2 | 2.2 | 5.0 | 3.3
O=C(NCc1ccc(F)cc1)c1cc2c(s1)CCCC2 | 7.0* | -1.1 | -0.6 | 4.1 | -0.3 | -2.6
O=C(NCc1ccco1)c1cc(-c2cccc(Cl)c2)on1 | 0.7 | -1.4 | 0.2 | 1.1 | -0.7 | -0.6
Cc1ccc(OCC(=O)N/N=C2/SCC(=O)N2Cc2ccco2)cc1 | 6.9* | -0.9 | 0.6 | -0.5 | -3.1 | -1.5
Cn1cc(CNC(=O)c2cc(-c3ccccc3)nc3ccc(Br)cc23)cn1 | 1.1 | -1.5 | 0.1 | 0.4 | -2.0 | 2.2
Cc1ccc(/C=C/C(=O)Nc2nc3ccccc3[nH]2)cc1 | 1.9 | 0.6 | 2.2 | 8.6 | 7.3 | 5.8*
Cc1cc(Cl)c2oc(C(=O)N(CCO)Cc3ccccc3)c(C)c2c1 | 8.1* | -1.4 | 0.9 | 0.5 | -0.4 | 0.4
O=C1CS/C(=N/N=C/c2c[nH]c3ccccc23)N1 | nt | -0.9 | 0.3 | 0.6 | -0.8 | 0.6
CCOc1cc(/C=N/NC(=O)c2ccccn2)ccc1OC(=O)c1cccs1 | 1.2 | -0.9 | 2.8 | 6.0 | 2.6 | 2.2
CC(/C=N/NC(=O)c1ccccc1C)=C\c1ccccc1 | nt | -0.5 | 0.5 | 3.2 | -1.8 | 1.9
Cc1cc(C)n(C(=O)Cn2nc(C)c(Cl)c2C)n1 | 4.5* | -1.9 | -0.1 | -2.0 | -3.0 | 0.2
CCOC(=O)Nc1nc2ccccc2s1 | 2.5 | -0.2 | 2.9 | 11.0* | 3.8 | 3.5
CC(=O)c1ccc(OCc2cc(C(=O)N3CC[C@@H]4CCCC[C@H]4C3)no2)cc1 | 1.2 | 0.1 | 1.2 | 10.0 | 4.8 | 1.5
COc1ccc2oc(-c3ccc(C)c(NC(=O)c4ccc(N5CCOCC5)c([N+](=O)[O-])c4)c3)nc2c1 | 0.6 | 0.0 | 2.0 | 10.5* | 6.8 | 3.4
Cc1cc(C(=O)Nc2cccc3cccnc23)ccc1[N+](=O)[O-] | 0.3 | 0.4 | -0.2 | 3.8 | -0.5 | 5.9*
COc1cccc(-c2csc(NC3OC(=O)c4c3ccc(OC)c4OC)n2)c1 (stereo unspecified) | nt | -0.1 | 0.4 | 2.8 | 2.5 | 4.1
C=CCN1C(=O)[C@@H](CC(=O)NCc2ccc(C)o2)[C@]2(C(=O)OC)CCCCC=C12 | nt | -1.1 | 0.1 | 1.2 | 2.3 | -0.1
COc1cc(Cl)ccc1OCc1cc(C(=O)N2CCN(C)CC2)no1 | 0.2 | -0.5 | 0.1 | -2.3 | -2.7 | 0.7
CC(=O)N1CCN(C(=S)NC(=O)c2ccc(S(=O)(=O)N3CCOCC3)cc2)CC1 | 4.7* | -1.4 | -0.5 | 0.5 | 2.2 | -4.2
CCn1nnc(NC(=O)c2ccccc2Br)n1 | 1.5 | 1.0* | 1.3 | 5.9 | 3.7 | 4.8
CCC1=C(NCc2ccccc2)COC1=O | 4.3* | -1.6 | 0.8 | -1.5 | -1.6 | 0.7
Nc1nnc(SCC(=O)c2ccc3ccccc3c2)s1 | 1.5 | 1.1* | 2.6 | 9.9 | 4.3 | 3.4
Cn1c(=NC(=O)CCl)sc2ccccc21 | -2.3 | -1.6 | -2.6 | -7.6 | 7.7 | -4.1
SMILES | DAX1 inh-1 | ssDAF-12 act | DAX1 inh-2 | hgDAF12 agonist | SMARCA2 activ | hcDAF12 agonist
COc1ccc(NC(=O)N(C)C[C@H]2OCc3cn(nn3)CCCC(=O)N([C@H](C)CO)C[C@@H]2C)cc1 | nt | -1.0 | 0.8 | 2.0 | -2.7 | 0.1
CC(C)C1C(=O)N(Cc2cn(CC3CCCCC3)nn2)CCS(=O)(=O)N1Cc1ccc(-c2ccc(Cl)nc2)cc1 (stereo unspecified) | 0.8 | -0.8 | 4.4* | -1.8 | -5.3 | 0.4
COc1ccc(NC(=O)N2CCC(N(C)CCC(C)C)CC2)cc1OC | nt | -0.5 | -0.5 | 5.3 | 6.0 | -3.3
CCCCOC(=O)c1ccc(NC(=S)N2CCN(c3ncc4c(=O)c(C(=O)O)cn(CC)c4n3)CC2)cc1 | 4.3* | -1.1 | -0.1 | -2.7 | -0.9 | -2.4
Cc1ccc(/C=N/c2sc3c(c2C#N)CCC3)s1 | 2.3 | -1.1 | 0.7 | -0.7 | 2.7 | 1.2
Cc1cc(C)cc(NC(=O)N2CCC(c3nc4ccc(Cl)cc4[nH]3)CC2)c1 | nt | -1.4 | -0.9 | -0.3 | 1.2 | -1.4
COC(=O)C1=C(C)N(Cc2ccc(C(F)(F)F)cc2)C(=NCC2CC2)NC1c1cccc(Cl)c1 (stereo unspecified) | nt | -1.2 | -0.7 | -1.0 | -5.0 | 0.3
O=C1NC(Cc2cnc[nH]2)C(=O)N2CCCC12 (stereo unspecified) | nt | -1.2 | 0.7 | 1.1 | -0.1 | -1.7
COc1ccc(CNC(=O)O[C@H]2CC[C@@]34CCCN3C(=O)CCC[C@H]4[C@H]2C)cc1 | nt | -1.7 | nt | 0.4 | nt | -1.4
CCn1c(=O)c(C(=O)NCc2ccc(F)cc2)c(O)c2ccccc21 | 4.7* | -0.6 | -0.5 | -0.8 | -2.5 | -1.0
O=c1c(Br)c(N2CCOCC2)cnn1-c1ccccc1 | 1.7 | -1.0 | 1.7 | 3.0 | 1.6 | 3.2
CCC1(c2ccccc2)SC(N)=NC1=O (stereo unspecified) | 6.6* | -0.8 | -0.2 | 1.9 | 1.5 | -0.3
CCN1CCN(c2ccc(S(=O)(=O)N3CCOCC3)cc2NC(=O)c2cccc([N+](=O)[O-])c2)CC1 | 1.0 | 1.1* | 0.1 | 3.3 | 2.1 | 0.7
NC(=O)CSc1nc2sc(-c3ccccc3)cc2c(=O)n1N | -0.1 | -0.5 | 0.1 | 2.5 | 2.4 | 0.0
Cc1ccc(NC(=O)C2CCCN(c3nnc(-n4cccc4)s3)C2)cc1C (stereo unspecified) | nt | -0.5 | 0.0 | 1.1 | -3.0 | 0.3
Cc1cccnc1NC(=O)Nc1cccc(F)c1 | 1.7 | -0.1 | 2.3 | 10.9* | 2.9 | 4.0
CCOc1ccccc1N(CC(=O)Nc1ccc(S(=O)(=O)N2CCOCC2)cc1)S(=O)(=O)c1ccccc1 | 0.4 | nt | nt | nt | nt | nt
COc1ccc(NC(=O)/C=C/c2ccco2)cn1 | -0.1 | -0.6 | 1.6 | 8.5 | 3.2 | 2.7
O=C(COC(=O)c1n[nH]c2ccccc12)Nc1ccc(Cl)cc1[N+](=O)[O-] | 0.1 | 0.3 | -0.2 | -0.3 | 2.0 | 1.6
CC(C)CN1C(=O)C[C@@]2(C(=O)N(C)c3ccc(NC(=O)C(F)(F)F)cc32)C1c1ccccc1 (stereo partly specified) | nt | -0.7 | 0.2 | 2.5 | 0.1 | -1.6
Oc1ccc(/C=N/Nc2ccc(C(F)(F)F)cn2)cc1 | -0.3 | 0.2 | 4.4* | 8.6 | -2.4 | 2.6
CC(C)C[C@H](NC1(C(=O)NC2CCCCC2)CCCCC1)C(=O)NCC(c1ccccc1)c1ccccc1 | nt | -2.1 | nt | -1.2 | nt | -0.8
O=C(Nc1ccc(-c2nc3ncccc3o2)cc1)c1ccco1 | 0.1 | 0.2 | 1.9 | 10.6* | 3.4 | 2.6
CC(C)(C)CC(=O)Nc1cccc(-c2cn3cccnc3n2)c1 | 4.0 | -0.8 | 2.4 | 10.5* | 3.6 | 4.7

Screens (PubChem)
